Counter-ions that a name gives are not always drawn.
Experiments:
Conditions in all cases: incubation time: 27 h, anaerobic, 37 °C;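 for the amine columns active = adjusted P below 0.05 in both replicates with a change the same way and a mean fold change under 0.8 or over 1.25; inactive = the rest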
[1] = test system: Clostridium sporogenes DSM 1664; experiment: growth (OD595) fold change vs plate DMSO controls (fold change (ratio)); higher = more growth
Method in brief: (§1)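 Growth is expressed as the fold change relative to the median of the DMSO control wells on each plate. Cultures in mGAM were grown anaerobically in 96-well plates for 27 h at 37 °C, shaken, and read at 595 nm. Readings were blank-subtracted, corrected for compound background with 20 µM compound solutions in water, and converted to OD with a calibration factor of 5. Fold changes above 1.5 were set to NA, and each value is the mean of 2 biological replicates.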

Escherichia coli IAI1 [2] = experiment: as above
Method in brief: as §1

[3] = test system: Klebsiella aerogenes DSM 30053; experiment: as above
Method in brief: as §1

[4] = test system: Ruminococcus gnavus DSM 108212; experiment: as above
Method in brief: as §1

[5] = test system: Klebsiella aerogenes DSM 30053; experiment: fold change of Histamine concentration vs plate DMSO controls (fold change (ratio)); higher = more amine produced, active = hit call of the paper (significant change in both replicates, either direction)
Method in brief: (§2)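 Each value is the fold change relative to DMSO-only wells on the same plate. Four gut bacterial strains were grown anaerobically in mGAM at 37 °C for 27 h in 80 µL wells, starting at OD 0.1 before a 1:1 dilution, with compounds at 20 µM final (sweeteners 50 µM). Whole cultures were extracted with cold acetonitrile/methanol containing 0.1% formic acid, centrifuged, and amines were quantified by LC–triple-quadrupole MS (dynamic MRM) against external calibration curves with within-batch drift correction. Values are means of 2 biological replicates.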

[6] = test system: Clostridium sporogenes DSM 1664; experiment: fold change of Tryptamine concentration vs plate DMSO controls (fold change (ratio)); higher = more amine produced, active = hit call of the paper (significant change in both replicates, either direction)
Method in brief: as §2

[7] = test system: Ruminococcus gnavus DSM 108212; experiment: as above
Method in brief: as §2

Escherichia coli IAI1 [8] = experiment: fold change of Putrescine concentration vs plate DMSO controls (fold change (ratio)); higher = more amine produced, active = hit call of the paper (significant change in both replicates, either direction)
Method in brief: as §2

[9] = test system: Klebsiella aerogenes DSM 30053; experiment: as above
Method in brief: as §2

Escherichia coli IAI1 [10] = experiment: fold change of Cadaverine concentration vs plate DMSO controls (fold change (ratio)); higher = more amine produced, active = hit call of the paper (significant change in both replicates, either direction)
Method in brief: as §2

[11] = test system: Klebsiella aerogenes DSM 30053; experiment: as above
Method in brief: as §2

[12] = test system: Ruminococcus gnavus DSM 108212; experiment: fold change of 2-Phenylethylamine concentration vs plate DMSO controls (fold change (ratio)); higher = more amine produced, active = hit call of the paper (significant change in both replicates, either direction)
Method in brief: as §2

SMILES	growth [1]	growth (Escherichia coli IAI1 [2])	growth [3]	growth [4]	fold change of Histamine concentration [5]	fold change of Tryptamine concentration [6]	fold change of Tryptamine concentration [7]	fold change of Putrescine concentration (Escherichia coli IAI1 [8])	fold change of Putrescine concentration [9]	fold change of Cadaverine concentration (Escherichia coli IAI1 [10])	fold change of Cadaverine concentration [11]	fold change of 2-Phenylethylamine concentration [12]
COc1nc(C)nc(Cl)c1NC1=NCCN1 [Moxonidine] (20 µM)	1.05	0.991	0.981	1.01	1.07 (inactive)	1 (inactive)	1.04 (inactive)	1 (inactive)	1.01 (inactive)	1.01 (inactive)	0.991 (inactive)	1.07 (inactive)
CN1CC(=O)N2[C@H](c3ccc4c(c3)OCO4)c3[nH]c4ccccc4c3C[C@@H]2C1=O [Tadalafil] (20 µM)	1	1.02	0.993	0.916	1.07 (inactive)	1.07 (inactive)	0.925 (inactive)	0.957 (inactive)	1.01 (inactive)	1.03 (inactive)	0.971 (inactive)	0.911 (inactive)
CC(=O)NCCCS(=O)(=O)O [Acamprosate calcium] (20 µM)	1.08	0.999	0.963	0.795	1.02 (inactive)	1.02 (inactive)	0.996 (inactive)	0.995 (inactive)	1.02 (inactive)	0.983 (inactive)	1 (inactive)	0.996 (inactive)
CC(=O)[C@H]1CC[C@H]2[C@@H]3CC=C4C[C@@H](O)CC[C@]4(C)[C@H]3CC[C@]12C [Pregnenolone] (20 µM)	1.1	1.07	1	0.993	1.06 (inactive)	1.04 (inactive)	0.998 (inactive)	1.03 (inactive)	1.02 (inactive)	0.968 (inactive)	0.994 (inactive)	1 (inactive)
COc1cc2c(cc1OC)CC(=O)N(CCCN(C)C[C@H]1Cc3cc(OC)c(OC)cc31)CC2 [Ivabradine hydrochloride] (20 µM)	1.05	0.995	0.986	0.903	1.02 (inactive)	1.01 (inactive)	1.1 (inactive)	0.924 (inactive)	0.937 (inactive)	0.895 (inactive)	1.01 (inactive)	1.1 (inactive)
CN(C)CCOC(c1ccccc1)c1ccccc1 [Diphenhydramine hydrochloride] (20 µM)	0.881	0.994	0.974	1.25	1 (inactive)	1.05 (inactive)	0.945 (inactive)	0.962 (inactive)	0.996 (inactive)	0.98 (inactive)	0.985 (inactive)	0.914 (inactive)
Cc1ncc([N+](=O)[O-])n1CC(O)CCl (stereo not given) [Ornidazole] (20 µM)	0.007	0.984	1.04	0.0518	0.885 (inactive)	0.00845 (active)	0.0747 (active)	0.976 (inactive)	0.986 (inactive)	0.962 (inactive)	1.02 (inactive)	0.0499 (active)
O=C1OCCN1/N=C/c1ccc([N+](=O)[O-])o1 [Furazolidone] (20 µM)	0.395	1.04	0.855	1.22	0.991 (inactive)	0.402 (inactive)	0.973 (inactive)	0.81 (inactive)	0.937 (inactive)	1.75 (active)	1 (inactive)	1.11 (inactive)
Nc1ccc(S(=O)(=O)Nc2nccs2)cc1 [Sulfathiazole] (20 µM)	0.969	0.979	1.03	0.853	1 (inactive)	0.968 (inactive)	1.03 (inactive)	0.955 (inactive)	1.02 (inactive)	1.03 (inactive)	1.01 (inactive)	1.03 (inactive)
CC1c2cccc(O)c2C(O)=C2C(=O)C3(O)C(O)=C(C(N)=O)C(=O)C(N(C)C)C3C(O)C21 (stereo not given) [Doxycycline hydrochloride] (20 µM)	0.0027	0.0209	0.241	0.613	0.459 (inactive)	0.0313 (active)	0.225 (active)	0.219 (active)	0.659 (active)	0.412 (active)	0.724 (active)	0.288 (active)
Cc1nc2n(c(=O)c1CCN1CCC(c3noc4cc(F)ccc34)CC1)CCCC2 [Risperidone] (20 µM)	1	1	1	1.02	1.04 (inactive)	0.962 (inactive)	0.931 (inactive)	1.33 (inactive)	1.05 (inactive)	0.952 (inactive)	1.01 (inactive)	0.878 (inactive)
Nc1nc(F)nc2c1ncn2[C@@H]1O[C@H](CO)[C@@H](O)[C@@H]1O [Fludarabine] (20 µM)	0.775	0.524	0.982	0.936	0.976 (inactive)	1.04 (inactive)	0.796 (active)	0.546 (inactive)	0.965 (inactive)	0.91 (inactive)	1.02 (inactive)	0.838 (inactive)
OC[C@H]1O[C@@H](O[C@@H]2[C@@H](CO)OC(O)(CO)[C@H]2O)[C@H](O)[C@@H](O)[C@H]1O (mixture of isomers) [Lactulose] (50 µM)	1.06	0.906	1.01	0.977	1.01 (inactive)	0.98 (inactive)	1 (inactive)	0.955 (inactive)	1.02 (inactive)	1.05 (inactive)	0.994 (inactive)	0.98 (inactive)
CCOC(=O)Nc1ccc2c(c1)N(C(=O)CCN1CCOCC1)c1ccccc1S2 [Moricizine hydrochloride] (20 µM)	1.09	1.08	0.995	1.06	1 (inactive)	0.989 (inactive)	0.978 (inactive)	1.03 (inactive)	1.01 (inactive)	1.01 (inactive)	1 (inactive)	1 (inactive)
C[N+]1(C)CCC(=C(c2ccccc2)c2ccccc2)CC1 [Diphemanil methylsulfate] (20 µM)	1.04	1.02	1.07	0.984	0.94 (inactive)	1.17 (inactive)	1.01 (inactive)	0.958 (inactive)	0.962 (inactive)	1.02 (inactive)	1.02 (inactive)	1.06 (inactive)
CC(COc1ccccc1)N(CCCl)Cc1ccccc1 (stereo not given) [Phenoxybenzamine hydrochloride] (20 µM)	0.887	1.03	1.01	1.02	1.02 (inactive)	1 (inactive)	1.01 (inactive)	1.02 (inactive)	1.02 (inactive)	0.963 (inactive)	0.985 (inactive)	1.05 (inactive)
CN(C)CCC(c1ccc(Cl)cc1)c1ccccn1 (stereo not given) [Chlorpheniramine maleate] (20 µM)	0.73	0.712	0.719	0.699	0.983 (inactive)	1.05 (inactive)	1.03 (inactive)	0.846 (inactive)	0.989 (inactive)	1.43 (active)	1 (inactive)	1.02 (inactive)
O=S(=O)([O-])NC1CCCCC1.[Na+] [Sodium cyclamate] (50 µM)	1.01	1.02	0.974	1.03	1.04 (inactive)	1.01 (inactive)	1.01 (inactive)	1.03 (inactive)	1.02 (inactive)	1.05 (inactive)	1 (inactive)	1.02 (inactive)
Cc1nc(=O)c2cc(CN(C)c3ccc(C(=O)N[C@@H](CCC(=O)O)C(=O)O)s3)ccc2[nH]1 [Raltitrexed] (20 µM)	1.11	1	1.02	1.21	1 (inactive)	1.17 (inactive)	1.06 (inactive)	0.924 (inactive)	0.968 (inactive)	0.943 (inactive)	1.05 (inactive)	1.06 (inactive)
O=C(O)c1cc(-c2ccc(F)cc2F)ccc1O [Diflunisal] (20 µM)	1.05	0.978	0.985	1.22	1.02 (inactive)	1.01 (inactive)	1.02 (inactive)	1.07 (inactive)	0.988 (inactive)	1.02 (inactive)	0.994 (inactive)	1.1 (inactive)
CC(=O)N[C@@H](CC(=O)O)C(=O)N[C@@H](CCC(=O)O)C(=O)O [Spaglumic acid] (20 µM)	1.09	0.992	1.03	1.18	1.03 (inactive)	1.02 (inactive)	0.995 (inactive)	0.939 (inactive)	0.993 (inactive)	0.988 (inactive)	0.988 (inactive)	1.02 (inactive)
COC(=O)C1=C(C)NC(C)=C(C(=O)OCC(C)C)C1c1ccccc1[N+](=O)[O-] (stereo not given) [Nisoldipine] (20 µM)	0.851	1.13	1.02	0.871	0.949 (inactive)	1.06 (inactive)	0.899 (inactive)	1.1 (inactive)	1 (inactive)	0.981 (inactive)	1.01 (inactive)	0.898 (inactive)
OCCN1CCN(CC/C=C2/c3ccccc3Sc3ccc(C(F)(F)F)cc32)CC1 [Flupentixol dihydrochloride cis-(Z)] (20 µM)	1.03	0.959	0.968	0.925	1 (inactive)	1.12 (inactive)	0.921 (inactive)	1.02 (inactive)	0.933 (inactive)	0.852 (inactive)	1.02 (inactive)	1.06 (inactive)
CCOc1ccccc1C(N)=O [Ethenzamide] (20 µM)	1.07	1	1.01	0.956	1.02 (inactive)	1.1 (inactive)	1.01 (inactive)	0.983 (inactive)	0.985 (inactive)	0.986 (inactive)	0.978 (inactive)	1.03 (inactive)
CC(C)NCC(O)c1ccc(O)c(O)c1 (single isomer, unassigned; (-)) [(-) Isoproterenol hydrochloride] (20 µM)	1.02	0.976	1.15	0.899	0.874 (inactive)	1.03 (inactive)	0.857 (inactive)	1 (inactive)	0.996 (inactive)	0.982 (inactive)	1.02 (inactive)	0.814 (inactive)

From the supplement of paper PMC12494721
